A selection: hits, their analogues and other compounds. The true share with any hit is near 0.47%.
AID inhibitor: Primary qHTS assay for inhibitors of Activation Induced Cytidine Deaminase (AID): AID signal; Single-stranded DNA cytosine deaminase (Homo sapiens), Q9GZX7; AID deamination FRET fluorescence, UDG-coupled, 4 h; Potency, µM (highest dose often 115 µM), most hits filed as inhibitors; 91,000 tested, 0.32% active; AID 1347428, 2020; also: nearly all actives have a fitted effect of over 25% in size
Target sequence (Q9GZX7 whole entry, looked up): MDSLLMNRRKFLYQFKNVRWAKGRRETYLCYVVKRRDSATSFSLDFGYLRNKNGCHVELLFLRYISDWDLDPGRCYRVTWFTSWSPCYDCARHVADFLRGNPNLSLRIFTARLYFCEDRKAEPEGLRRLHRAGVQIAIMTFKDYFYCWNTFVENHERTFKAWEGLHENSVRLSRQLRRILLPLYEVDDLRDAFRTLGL
UDG counterscr: Primary qHTS assay for inhibitors of Activation Induced Cytidine Deaminase (AID): UDG Counterscreen signal; Uracil-DNA glycosylase; Potency, µM (top dose mostly 115 µM), for inactives: top-dose activity change, negative = inhibition, hits mostly inhibitors; AID 1347430, 2020; 91,000 tested, 0.14% active; FRET deamination/UDG coupled assay, UDG read, 4 h; also: nearly all actives have a fitted effect of over 65% in size
The depositor's hits bear a star; i = inactive; ? = inconclusive; [ ] = dose if it differs, or a comment. Calls follow the shape of the dose curve; as a rule, active = well fitted curve in the direction sought with a large enough effect; inconclusive = small, poorly fitted or top-dose-only effect, or another doubt; inactive = no such curve, though single readings can be large; an effect the other way counts as inactive or inconclusive. % is scaled to controls: 0 for no effect and ±100 for the full control effect; potency is read from the fitted curve at half-maximal effect.

SMILES	AID inhibitor	UDG counterscr
Cc1ccc(S(=O)(=O)N2CCn3cccc3C2c2ccccc2)cc1 (configuration not stated)	i	89µM*
Cc1cccc2sc(NC(=O)c3ccc[n+]([O-])c3)nc12	i	-6%
COc1ccc(-c2noc(CSc3nnc(C)n3-c3ccc(F)cc3)n2)cc1	i	79µM*
O=c1n(Cc2cccc(F)c2)c2ccccc2c2nc(-c3ccccc3)nn12	i	3%[57.5 µM]
CC(C)(C)OC(=O)N1CCC(c2c(C(=O)N3CCN(c4ccccc4F)CC3)cnn2-c2ccccc2Cl)CC1	50µM*	?
O=C1c2ccccc2-c2onc3c(N4CCN(C5CCCCC5)CC4)cc(NCCO)c1c23	i	-4%
C=C(C)COc1ccc2c(C)c(CCC(=O)NCc3ccc(S(N)(=O)=O)cc3)c(=O)oc2c1C	i	8%
CCN(CC)CCCNC(=O)c1oc2c(c1C)-c1nn(Cc3ccc(Cl)cc3)cc1CC2	i	-12%[57.5 µM]
Cc1ccc(S(=O)(=O)Cc2ccc(C(=O)N3CCN(c4cccc(C)c4C)CC3)o2)cc1	?	-12%
c1ccc(-c2noc(CSc3nnnn3C3CCCCC3)n2)cc1	i	89µM*
Cc1nc(-c2cccc(S(=O)(=O)N3CCC(C(=O)NCc4ccccc4Cl)CC3)c2)no1	i	?
COc1ccc(OC)c(NC(=O)N2CC3CCCN3c3ccccc32)c1 (configuration not stated)	20µM*	?
Cc1c(O)ccc2c(CN(C)CCOc3ccc(F)cc3)cc(=O)oc12	i	-1%
COc1ccc(C)cc1NC(=O)c1ccccc1OCC(N)=O	i	2%
CCCCCOc1ccccc1CN1C(=O)C(=O)c2cc(C)ccc21	28µM*	-20%
O=C(Cn1cnc2nc3c(cc2c1=O)CCCC3)N1CCN(c2cccc(C(F)(F)F)c2)CC1	i	-8%
FC(F)(F)c1cccc(-n2nnnc2C2(N3CCOCC3)CCCC2)c1	i	89µM*
COc1ccc(CNC(=O)c2nn(C)c3c2CS(=O)(=O)c2ccccc2-3)cc1	i	-1%
Cc1ccc(CN(Cc2ccco2)C(=O)COc2cccc(C)c2C)o1	40µM*	-8%[57.5 µM]
Nc1nc2c(s1)C(c1cccc(OCc3cccc(F)c3)c1)CC(=O)N2 (configuration not stated)	?	-13%
Cc1ccc(C(=O)NC(NC(=O)c2ccc(Cl)cc2)C(Cl)Cl)cc1 (configuration not stated)	i	5%
O=C(Nc1cccc(S(=O)(=O)NC2=NCCC2)c1)C1(c2ccccc2)CCCC1	i	4%
NO	40µM*	28µM*
Cc1cc(C)c(OCC(=O)N(Cc2ccco2)Cc2ccco2)c(C)c1	45µM*	-1%[57.5 µM]
CCOC(=O)N1CCc2c(sc3c2c(=O)n(-c2ccc(CC)cc2)c(=O)n3Cc2cccc(Cl)c2)C1	i	-5%[57.5 µM]
SMILES	AID inhibitor	UDG counterscr
COc1cc(C(=O)/C=C/c2cccc(F)c2)ccc1S(C)(=O)=O	i	1%
O=C(CCCc1cccs1)N(Cc1cccnc1)C1CC1	i	1%
CCC(C)(C#N)NC(=O)c1ccc2c(c1)CCC2 (configuration not stated)	i	-1%
Cc1cc(OCc2coc(-c3ccccc3)n2)ccc1Cl	i	6%
COc1ccccc1Cn1cc(C(=O)c2ccc(Cl)cc2)c(=O)c2ccccc21	i	16%
COc1ccc(OC)c(CCNC(=O)c2ccc(N3C(=O)CCS3(=O)=O)cc2)c1	i	-1%
Cc1ccc(NC(=S)NNC=O)cc1	i	3%
CN(Cc1ccc(C(N)=O)cc1)C(=O)c1cc(=O)[nH]c2ccccc12	i	-7%
C=Cc1ccc(Cn2c(=O)n(-c3cccc(Cl)c3)c(=O)c3c4c(sc32)CN(C(C)=O)CC4)cc1	?	79µM*
CC(C)(C)c1ccc(C2Sc3ccccc3NC3=C2C(=O)c2ccccc23)cc1 (configuration not stated)	i	89µM*
CC(Sc1ccccc1Cl)C(=O)NC1(C#N)CCSC1 (configuration not stated)	i	3%
Cc1oc(-c2cccc(Cl)c2)nc1CN1CCC(C(=O)NCCCN2CCN(c3ccccc3F)CC2)CC1	i	-6%
CCOc1cccc(NC(=O)c2ccccc2)c1	i	-7%
COc1cccc(/C=C/c2nc(C#N)c(NCc3ccco3)o2)c1	i	-8%
COc1ccc(-c2coc3cc(OCC(=O)NCc4ccccc4Cl)ccc3c2=O)cc1OC	i	4%
CCOc1cc(CNc2ccc(O)cc2)cc(Br)c1OCc1ccccc1	i	-13%
Brc1cccc(-c2noc(-c3ccco3)n2)c1	i	-5%
CCN(CC(=O)NC(C)C)Cc1nc(-c2cccs2)oc1C	i	-5%
